Measured values published in PubChem BioAssay.
Activity calls are given as the source filed them.

Tests used:
[1] = system: PRMT1 (protein arginine N-methyltransferase 1); assay: small molecules binding arginine methyltransferase PRMT1 – biochemical, small-molecule microarray, 635 nm fluorescence, primary screen (AID 1088); conditions: higher = more signal;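 note: binding of Prmt1 protein to compounds spotted on small-molecule microarray slides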
[2] = growth effects on S. cerevisiae YJM789 – YJM789 clinical isolate, OD600, 24 h, basal, primary screen (AID 1089); conditions: higher = more signal, called active from +8 up or from −8 down;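 note: growth of clinical yeast isolate S. cerevisiae YJM 789 seeded 1000 cells per well; test concentration not given here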
[3] = S. pombe growth modifiers, basal conditions – strain 972, OD600, 24 h, no modulator, primary screen (AID 1090);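 note: basal condition with compound alone and no growth modifier present; test concentration not given here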; conditions: S. pombe 972 growth, higher = more signal, called active from +8 up or from −8 down
[4] = budding yeast growth modifiers under rapamycin – strain BY4716, OD600, 96 h, primary screen (AID 1091); note: test concentration not given here; conditions: S. cerevisiae BY4716 + rapamycin, higher = more signal, called active from +8 up or from −8 down
[5] = target: Torsin-1A-interacting protein 2 (Homo sapiens) (UniProt Q8NFQ8); assay: small molecules binding lysate-expressed LULL1 – cell lysate, human LULL1 lysate, 635/667 nm fluorescence, primary screen (AID 1092); conditions: small-molecule microarray, hLULL1 lysate binding, 635 nm fluorescence; higher = more signal;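 note: probe is lysate of COS7 cells overexpressing human LULL1; score merges per-feature 667 nm fluorescence with signal-to-noise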
[6] = optical density change of DRC41 E. coli – strain DRC41, OD650, 24 h, E. coli filamentation project, primary screen (AID 1093);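 note: MC1000 strain lacking acrAB efflux and sulA so SOS filamentation is blocked; test concentration not given here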; conditions: E. coli DRC41 growth, higher = more signal, called active from +8 up or from −8 down
[7] = probe aLefty2 binding to arrayed compounds – biochemical, biotinylated probe, 635/667 nm fluorescence, primary screen (AID 1094); conditions: small-molecule microarray, higher = more signal;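 note: score merges spot fluorescence near 667 nm with spot signal-to-noise ratio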
[8] = system: Noggin (protein binding on small-molecule microarray); assay: small molecules binding Noggin protein – biochemical, 635/667 nm fluorescence, primary screen (AID 1095); conditions: 635 nm fluorescence, higher = more signal;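 note: score merges 667 nm feature fluorescence with signal to noise over triplicate slides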
[9] = target: Neurogenic locus notch homolog protein 3 (Homo sapiens) (UniProt Q9UM47); assay: small molecules binding NOTCH3 protein – biochemical, 635/667 nm fluorescence, primary screen (AID 1096); conditions: small-molecule microarray, 635 nm fluorescence, higher = more signal
[10] = probe aEGFR binding to arrayed compounds – biochemical, biotinylated probe, 635/667 nm fluorescence, primary screen (AID 1097); conditions: small-molecule microarray, higher = more signal;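 note: probe is a biotinylated anti-EGFR antibody binding compounds printed on slides; score combines fluorescence near 667 nm and signal to noise of each spot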
[11] = system: Plasmodium falciparum Sir2 (PF13_0152, Sir2A); assay: Plasmodium falciparum Sir2A binding compounds – biochemical, small-molecule microarray, 635 nm fluorescence, primary screen (AID 1098); conditions: fluorescence 635 nm, higher = more signal;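 note: score merges spot fluorescence intensity with its signal-to-noise ratio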
[12] = probe aDKK1 binding to arrayed compounds – biochemical, biotinylated probe, 635/667 nm fluorescence, primary screen (AID 1099); conditions: small-molecule microarray, higher = more signal;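 note: score merges 667nm spot fluorescence with signal to noise across triplicate slides; reference of the scale not given here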
[13] = probe aCHRDL2 binding to arrayed compounds – biochemical, biotinylated probe, 635/667 nm fluorescence, primary screen (AID 1100); conditions: small-molecule microarray, higher = more signal
[14] = change in splice reporter luminescence, either direction, cell-based, HEK293, spliceosome inhibition project, primary screen (AID 1101); conditions: HEK293 splicing luciferase reporter, 24 h, higher = more signal, called active from +8 up or from −8 down;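 note: HEK293 cells carrying a splicing-competent luciferase reporter gene; test concentration not given here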
[15] = target: Fibroblast growth factor 10 (Homo sapiens) (UniProt O15520); assay: compounds binding fibroblast growth factor 10 – biochemical, small-molecule microarray, 635 nm fluorescence, primary screen (AID 1102); conditions: FGF10 binding, fluorescence 635 nm, higher = more signal
[16] = system: glycogen synthase kinase-3 (GSK3A per assay name; protocol says GSK3B); assay: compounds binding glycogen synthase kinase-3 – biochemical, small-molecule microarray, 635 nm fluorescence, GSK3A, primary screen (AID 1103); conditions: fluorescence 635 nm, higher = more signal; note: the record names both GSK3A and GSK3B
[17] = target: Epidermal growth factor receptor (Homo sapiens) (UniProt P00533); assay: compounds binding epidermal growth factor receptor – biochemical, small-molecule microarray, 635 nm fluorescence, primary screen (AID 1104); conditions: EGFR binding, higher = more signal;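 note: score merges 667 nm emission intensity with spot signal to noise over triplicate slides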
[18] = target: Follistatin-related protein 3 (Homo sapiens) (UniProt O95633); assay: compounds binding follistatin-related protein 3 – biochemical, small-molecule microarray, 635 nm fluorescence, primary screen (AID 1105); conditions: FSTL3 binding, higher = more signal;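 note: score merges emission near 667 nm and signal to noise per printed spot across three slides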
[19] = target: Dickkopf-related protein 1 (Homo sapiens) (UniProt O94907); assay: small molecules binding DKK1 protein – biochemical, small-molecule microarray, 635 nm fluorescence scan, primary screen (AID 1106); conditions: higher = more signal;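 note: score merges emission near 667 nm with signal to noise over three replicate slides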
[20] = system: Inhibin beta A chain (activin A); assay: small molecules binding activin A – biochemical, small-molecule microarray, 635 nm fluorescence scan, primary screen (AID 1107); conditions: INHBA, higher = more signal;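 note: mouse activin A protein probed at 4.33 µg/mL on printed slides; score merges bound-protein fluorescence near 667 nm with spot signal-to-noise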

Chain of Epidermal growth factor receptor (Homo sapiens) (P00533 whole entry, looked up): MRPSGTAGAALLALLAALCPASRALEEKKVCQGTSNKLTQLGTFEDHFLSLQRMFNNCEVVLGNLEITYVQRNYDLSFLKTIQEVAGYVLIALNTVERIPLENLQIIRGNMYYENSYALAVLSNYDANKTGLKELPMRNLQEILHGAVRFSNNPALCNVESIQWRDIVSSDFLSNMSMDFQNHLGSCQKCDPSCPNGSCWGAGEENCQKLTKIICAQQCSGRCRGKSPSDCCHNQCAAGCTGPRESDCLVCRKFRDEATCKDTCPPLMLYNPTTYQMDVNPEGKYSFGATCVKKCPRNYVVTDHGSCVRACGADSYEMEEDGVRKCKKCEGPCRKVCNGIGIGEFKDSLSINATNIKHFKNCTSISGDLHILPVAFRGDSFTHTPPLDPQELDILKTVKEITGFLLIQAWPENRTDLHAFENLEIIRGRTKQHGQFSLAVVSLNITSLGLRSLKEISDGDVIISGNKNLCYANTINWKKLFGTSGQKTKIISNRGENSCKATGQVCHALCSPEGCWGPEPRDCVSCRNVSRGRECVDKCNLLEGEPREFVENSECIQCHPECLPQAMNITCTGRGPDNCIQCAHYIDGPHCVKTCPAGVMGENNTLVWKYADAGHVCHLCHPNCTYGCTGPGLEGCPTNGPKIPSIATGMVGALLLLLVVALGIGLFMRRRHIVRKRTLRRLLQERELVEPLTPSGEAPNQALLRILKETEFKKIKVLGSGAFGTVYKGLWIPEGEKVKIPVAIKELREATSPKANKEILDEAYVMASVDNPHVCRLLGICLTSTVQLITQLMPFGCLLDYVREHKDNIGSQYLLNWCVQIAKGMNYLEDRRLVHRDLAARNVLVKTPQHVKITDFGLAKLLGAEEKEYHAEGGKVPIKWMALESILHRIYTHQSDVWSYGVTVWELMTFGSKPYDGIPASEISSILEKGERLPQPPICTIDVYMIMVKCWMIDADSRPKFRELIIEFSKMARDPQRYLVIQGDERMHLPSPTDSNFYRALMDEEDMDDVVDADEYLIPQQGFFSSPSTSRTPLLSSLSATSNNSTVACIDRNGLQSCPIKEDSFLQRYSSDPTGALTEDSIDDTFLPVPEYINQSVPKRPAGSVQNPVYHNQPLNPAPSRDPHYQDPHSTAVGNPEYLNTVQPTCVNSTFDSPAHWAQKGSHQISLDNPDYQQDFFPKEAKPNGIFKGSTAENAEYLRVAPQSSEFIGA
Chain of Fibroblast growth factor 10 (Homo sapiens) (O15520 whole entry, looked up): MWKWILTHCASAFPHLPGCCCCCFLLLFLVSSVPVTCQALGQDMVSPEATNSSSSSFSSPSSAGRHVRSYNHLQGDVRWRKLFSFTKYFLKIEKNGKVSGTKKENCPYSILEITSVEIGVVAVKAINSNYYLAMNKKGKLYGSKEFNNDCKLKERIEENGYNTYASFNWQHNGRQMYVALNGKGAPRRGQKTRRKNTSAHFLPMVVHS
Chain of Follistatin-related protein 3 (Homo sapiens) (O95633 whole entry, looked up): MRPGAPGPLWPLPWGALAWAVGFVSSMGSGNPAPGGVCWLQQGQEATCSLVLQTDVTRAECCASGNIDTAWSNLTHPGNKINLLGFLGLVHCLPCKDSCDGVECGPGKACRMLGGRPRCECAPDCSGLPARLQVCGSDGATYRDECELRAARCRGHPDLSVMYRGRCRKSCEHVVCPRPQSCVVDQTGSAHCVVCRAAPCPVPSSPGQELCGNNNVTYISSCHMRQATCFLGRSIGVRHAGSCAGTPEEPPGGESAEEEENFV
Chain of Dickkopf-related protein 1 (Homo sapiens) (O94907 whole entry, looked up): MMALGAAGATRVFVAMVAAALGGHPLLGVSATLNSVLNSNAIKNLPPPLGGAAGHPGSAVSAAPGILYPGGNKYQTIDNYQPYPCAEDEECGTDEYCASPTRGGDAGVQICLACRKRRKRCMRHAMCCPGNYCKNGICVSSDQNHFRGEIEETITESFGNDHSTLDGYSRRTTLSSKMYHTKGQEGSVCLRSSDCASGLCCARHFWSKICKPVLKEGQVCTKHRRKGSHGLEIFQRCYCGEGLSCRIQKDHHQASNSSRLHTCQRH
Chain of Neurogenic locus notch homolog protein 3 (Homo sapiens) (Q9UM47 whole entry, looked up): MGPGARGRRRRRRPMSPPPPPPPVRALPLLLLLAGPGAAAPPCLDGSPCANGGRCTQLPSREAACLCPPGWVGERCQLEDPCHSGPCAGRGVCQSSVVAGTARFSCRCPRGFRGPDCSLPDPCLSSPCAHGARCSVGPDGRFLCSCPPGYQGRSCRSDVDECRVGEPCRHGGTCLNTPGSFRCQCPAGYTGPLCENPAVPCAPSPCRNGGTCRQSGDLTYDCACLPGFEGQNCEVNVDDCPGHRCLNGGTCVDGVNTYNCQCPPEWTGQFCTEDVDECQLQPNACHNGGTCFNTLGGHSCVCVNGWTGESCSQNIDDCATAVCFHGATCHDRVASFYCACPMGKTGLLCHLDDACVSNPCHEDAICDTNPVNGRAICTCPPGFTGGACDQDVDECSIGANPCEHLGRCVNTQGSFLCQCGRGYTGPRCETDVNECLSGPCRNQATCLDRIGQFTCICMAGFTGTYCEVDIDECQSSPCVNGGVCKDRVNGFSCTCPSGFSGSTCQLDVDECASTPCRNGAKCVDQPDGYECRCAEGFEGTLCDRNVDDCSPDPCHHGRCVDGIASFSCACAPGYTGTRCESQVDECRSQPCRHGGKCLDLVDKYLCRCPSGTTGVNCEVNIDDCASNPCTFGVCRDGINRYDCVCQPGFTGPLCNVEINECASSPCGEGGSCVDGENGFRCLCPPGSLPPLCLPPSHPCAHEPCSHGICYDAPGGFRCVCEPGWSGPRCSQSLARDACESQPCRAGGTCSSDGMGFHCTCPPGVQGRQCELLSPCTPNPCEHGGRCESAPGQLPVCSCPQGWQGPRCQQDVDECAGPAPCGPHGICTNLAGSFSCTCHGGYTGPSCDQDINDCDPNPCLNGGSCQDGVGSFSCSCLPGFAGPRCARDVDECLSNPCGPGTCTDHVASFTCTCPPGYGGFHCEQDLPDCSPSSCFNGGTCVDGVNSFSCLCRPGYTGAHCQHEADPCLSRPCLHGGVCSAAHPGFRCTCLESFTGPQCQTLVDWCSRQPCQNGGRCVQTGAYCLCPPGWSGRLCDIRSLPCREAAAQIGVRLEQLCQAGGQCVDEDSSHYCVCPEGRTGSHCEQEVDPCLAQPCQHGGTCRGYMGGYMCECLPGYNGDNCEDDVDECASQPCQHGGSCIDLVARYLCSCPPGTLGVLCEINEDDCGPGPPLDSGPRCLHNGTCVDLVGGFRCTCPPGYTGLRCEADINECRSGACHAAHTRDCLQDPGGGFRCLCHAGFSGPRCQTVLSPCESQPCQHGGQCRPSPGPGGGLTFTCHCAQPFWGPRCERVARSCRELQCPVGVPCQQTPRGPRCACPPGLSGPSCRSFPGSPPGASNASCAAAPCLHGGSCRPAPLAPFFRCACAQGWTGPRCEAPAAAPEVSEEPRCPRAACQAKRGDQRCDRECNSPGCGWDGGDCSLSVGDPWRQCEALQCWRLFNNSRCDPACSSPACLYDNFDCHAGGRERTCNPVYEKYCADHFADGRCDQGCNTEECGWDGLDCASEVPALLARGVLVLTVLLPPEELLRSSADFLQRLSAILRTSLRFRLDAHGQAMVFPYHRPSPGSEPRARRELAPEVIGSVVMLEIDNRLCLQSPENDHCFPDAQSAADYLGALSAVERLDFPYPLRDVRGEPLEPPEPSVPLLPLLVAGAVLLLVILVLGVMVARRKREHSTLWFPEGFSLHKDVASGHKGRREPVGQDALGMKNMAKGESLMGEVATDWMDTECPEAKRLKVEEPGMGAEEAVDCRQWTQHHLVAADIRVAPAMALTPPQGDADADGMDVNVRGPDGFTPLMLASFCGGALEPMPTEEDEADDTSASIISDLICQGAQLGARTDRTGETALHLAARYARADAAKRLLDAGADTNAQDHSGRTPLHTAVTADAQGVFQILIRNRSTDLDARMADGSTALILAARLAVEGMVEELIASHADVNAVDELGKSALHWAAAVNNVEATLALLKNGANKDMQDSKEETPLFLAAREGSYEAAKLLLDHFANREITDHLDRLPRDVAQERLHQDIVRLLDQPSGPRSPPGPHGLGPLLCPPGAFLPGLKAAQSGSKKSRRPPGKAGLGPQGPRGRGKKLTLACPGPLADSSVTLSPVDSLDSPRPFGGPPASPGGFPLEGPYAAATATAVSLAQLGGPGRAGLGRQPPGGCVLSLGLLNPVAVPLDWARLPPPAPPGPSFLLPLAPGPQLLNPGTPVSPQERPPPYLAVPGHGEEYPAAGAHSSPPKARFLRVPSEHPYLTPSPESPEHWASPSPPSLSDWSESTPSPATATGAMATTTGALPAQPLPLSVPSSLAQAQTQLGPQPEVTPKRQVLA
Chain of Torsin-1A-interacting protein 2 (Homo sapiens) (Q8NFQ8 whole entry, looked up): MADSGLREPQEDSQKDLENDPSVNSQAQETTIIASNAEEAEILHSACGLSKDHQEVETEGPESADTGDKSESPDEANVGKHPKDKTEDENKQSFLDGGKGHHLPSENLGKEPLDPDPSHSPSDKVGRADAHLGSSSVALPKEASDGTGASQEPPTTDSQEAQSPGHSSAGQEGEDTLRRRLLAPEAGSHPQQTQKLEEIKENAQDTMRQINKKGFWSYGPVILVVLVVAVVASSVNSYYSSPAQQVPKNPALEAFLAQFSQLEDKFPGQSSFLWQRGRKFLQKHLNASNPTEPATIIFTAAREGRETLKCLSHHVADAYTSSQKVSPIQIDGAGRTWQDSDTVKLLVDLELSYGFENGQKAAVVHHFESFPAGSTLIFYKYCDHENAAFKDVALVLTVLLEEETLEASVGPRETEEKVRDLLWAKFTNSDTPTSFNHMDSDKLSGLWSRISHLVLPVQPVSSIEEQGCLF

SMILES	composite z-score [1]	z-score [2]	z-score [3]	z-score [4]	composite z-score [5]	z-score [6]	composite z-score [7]	composite z-score [8]	composite z-score [9]	composite z-score [10]	composite z-score [11]	composite z-score [12]	composite z-score [13]	z-score [14]	composite z-score [15]	composite z-score [16]	composite z-score [17]	composite z-score [18]	composite z-score [19]	composite z-score [20]
O=C(NN=C1C[C@@H](O)[C@@H](O)[C@@H]2[C@@H]3C(=O)N(Cc4ccccc4)C(=O)[C@@H]3CC[C@@H]12)OCc1ccccc1	-0.395	-0.227 (inactive)	-0.148 (inactive)	-0.413 (inactive)	-0.802	0.258 (inactive)	-0.112	0.509	0.188	0.0551	0.0168	-0.293	-0.284	-0.566 (inactive)	0.0818	0.329	0.263	0.31	0.357	0.198
CCOC(=O)[C@H](Cc1ccccc1)NC(=O)CCC1CC(OC(=O)NCCc2ccc(F)cc2)CC2(CCCC(COC(=O)NCc3ccccc3)O2)O1 (stereo not given in full)	1.56	-0.522 (inactive)	0.653 (inactive)	0.6 (inactive)	0.999	0.413 (inactive)	-0.0965	0.644	1.04	-0.0146	0.857	-0.208	-0.614	0.207 (inactive)	1.16	0.572	0.33	0.76	0.529	0.0158
COC(=O)CC=C[C@@H](C)[C@@H](C=NOCC[C@@H]1C=C[C@H](OC(C)=O)[C@@H](COC(C)=O)O1)NS(=O)(=O)c1ccc(C)cc1	0.477	0.787 (inactive)	0.466 (inactive)	-0.448 (inactive)	-0.0098	0.545 (inactive)	0.135	0.706	-0.213	0.0511	0.133	-0.322	-0.331	-0.43 (inactive)	-0.183	0.328	0.736	0.0237	0.316	0.46
CC(=O)Nc1ccc([C@@H]2N[C@H](C(=O)O)CC[C@H]2C)cc1	0.0579	0.216 (inactive)	-0.228 (inactive)	0.634 (inactive)	0.184	0.622 (inactive)	-0.139	0.399	0.626	-0.0493	0.136	-0.108	-0.401	0.303 (inactive)	0.32	0.461	0.546	0.409	0.444	0.133
CC(CCC(=O)OC[C@H]1O[C@H](C#Cc2ccccc2)C=C[C@@H]1Oc1ccc(C)cc1)=NO[C@H](C)c1cn([C@H](CO)Cc2ccccc2)nn1	1.05	1.62 (inactive)	-0.372 (inactive)	1.31 (inactive)	1.05	0.171 (inactive)	-0.239	0.689	0.695	-0.17	0.708	-0.164	-0.532	0.448 (inactive)	0.17	0.197	0.217	1.12	0.655	0.282
C=CC[C@@H]1C=C[C@H](ON=C(C)CCC(=O)OC[C@H]2O[C@H](c3ccccc3)C=C[C@@H]2Oc2ccc(OC)cc2)[C@@H](CO)O1	0.12	0.0343 (inactive)	-0.212 (inactive)	0.261 (inactive)	-0.177	0.358 (inactive)	-0.209	0.185	-1.3	-0.172	0.892	-0.347	-0.524	-0.393 (inactive)	-0.196	-0.855	-0.382	-0.532	0.0305	0.837
CC(CCN1CCCc2nc(C)c(C)cc21)=NO[C@@H](C)c1cc(-c2c(C)cc(C)cc2C)no1	0.684	0.0024 (inactive)	-2.18 (inactive)	-0.381 (inactive)	1.33	1.74 (inactive)	-0.0512	0.308	0.635	-0.0873	0.739	0.0311	-0.648	-0.408 (inactive)	0.322	0.525	-0.0398	0.293	0.41	0.881
C#CCCCON=C1[C@H]2CCn3c(=O)n(C)c(=O)n3[C@H]2[C@H](O)[C@@H]2O[C@H]12	-0.677	0.516 (inactive)	-0.377 (inactive)	0.658 (inactive)	-0.0133	-0.305 (inactive)	-0.132	1.18	0.891	-0.148	0.325	-0.316	-0.548	0.0589 (inactive)	0.478	0.832	0.719	0.938	0.811	0.213
CON=C[C@@H](NS(=O)(=O)c1ccc(C)cc1)[C@H](C)C=CCC(=O)OC	-0.327	0.903 (inactive)	0.435 (inactive)	0.719 (inactive)	-0.312	0.306 (inactive)	-0.138	0.26	-0.0877	-0.289	0.571	-0.26	-0.447	-0.114 (inactive)	0.0529	-0.435	0.314	0.224	0.611	1.33
O=C1CCCC=C1C(O)CCOC(c1ccccc1)(c1ccccc1)c1ccccc1 (stereo not given)	-0.758	0.162 (inactive)	-1.92 (inactive)	1.55 (inactive)	-0.626	-0.0634 (inactive)	-0.186	0.547	0.103	-0.198	-0.0236	-0.231	-0.15	-0.0834 (inactive)	0.0203	-0.388	-0.0225	-0.108	0.335	0.874
